SMILES strings stand for the structures. Records with an inconclusive call do not appear. Entries that show only a call come without a potency. A number with no mark means an inactive call. Activity calls are given as the source filed them. Calls come from the whole dose curve; as a rule, active = well fitted inhibition curve with a large enough effect; inconclusive = small, poorly fitted or top-dose-only effect; inactive = flat fitted curve, though single readings scatter.

The assay can be described thus: Secondary qRT-PCR qHTS assay for selected Zika virus inhibitors. The settings on record: Vero cells ZIKV infection, NS5 RNA qRT-PCR, 24 h; series mostly up to 32.6 µM. Summed up:
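Viral load was measured as NS5 RNA by TaqMan qRT-PCR and expressed relative to vehicle. This followed ZIKV infection (MOI 1, 3 h adsorption, then wash) of compound-treated Vero cells and 21 h further culture at 37C.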
A general note: Real-time PCR tracks product formation cycle by cycle.
Take `C/C(=C\c1ccc(C(=O)O)cc1)c1ccc2c(c1)C(C)(C)CCC2(C)C`: the Potency was 12.6 µM (active).

For `O=S(=O)(O)c1ccc2cc(N=Nc3cc(S(=O)(=O)O)c4cccnc4c3O)ccc2c1`, the Potency entry was “inactive”.

With `O=C(O)Cc1cccc(OCCCN(Cc2cccc(C(F)(F)F)c2Cl)CC(c2ccccc2)c2ccccc2)c1`, the Potency is 14.1 µM (active).

For `CC(Oc1ccccc1)C(=O)Nc1ccc(C(=O)OCc2cc(=O)n3nc(C4CC4)sc3n2)cc1` (stereo not given), the Potency entry was “inactive”.

Turning to `Cc1ccc2nc(NS(=O)(=O)c3ccc(Cl)cc3)c(Nc3ccc(C(=O)O)cc3)nc2c1`, the Potency result was “inactive”.

In the case of `CO[C@H]1C[C@@H](O[C@@H]2/C(C)=C/C[C@@H]3C[C@@H](C[C@]4(CC[C@H](C)[C@@H](C5CCCCC5)O4)O3)OC(=O)[C@@H]3C=C(C)/C(=N/O)[C@H]4OC/C(=C\C=C\[C@@H]2C)[C@]43O)O[C@@H](C)[C@H]1O`, the Potency is 3.98 µM (active).

Turning to `CC(C)(Sc1ccc(CCN(CCCCC2CCCCC2)C(=O)NC2CCCCC2)cc1)C(=O)O`, the Potency entry is “inactive”.

`Nc1ncnc2c([C@@H]3N[C@H](CO)[C@@H](O)[C@H]3O)c[nH]c12`: the Potency entry was “inactive”.

Take `CC(=O)OC12CC(C)C(OC(=O)c3ccccc3)C1/C=C(/C)C(OC(=O)c1ccccc1)CC(=O)C(C)(C)/C=C/C(C)C2=O` (stereo not given): the Potency entry was “inactive”.

Turning to `O=C(O)CC1CCC(c2ccc(-c3ccc(Nc4ccc(C(F)(F)F)nc4)cn3)cc2)CC1` (stereo not given), the Potency entry is “inactive”.

`O=C(O)c1ccc(O)c2ncc(N3CCCN(CCc4cccc5ccccc45)CC3)cc12`: the Potency entry is “inactive”.

Consider `O=S(=O)(Nc1cc(Cl)c(Oc2cnc3ccccc3c2)c(Cl)c1)c1ccc(Cl)cc1Cl`, for which the Potency was 22.4 µM (active).

For the compound `O=C(O)/C=C/c1ccc(-c2ccc(O)c(C34CC5CC(CC(C5)C3)C4)c2)cc1`, the Potency was 10 µM (active).

Consider `O=C(O)Cn1nnc(-c2cc(N3CCC(Oc4cc(F)ccc4Br)CC3)no2)n1`, for which the Potency result was “inactive”.

Turning to `COc1cc(/C=C/c2ccccc2)c(C(=O)O)c(O)c1CC=C(C)C`, the Potency entry was “inactive”.

`CN(CC(=O)N(Cc1ccc(C2CCCCC2)cc1)c1ccc(C(=O)O)cc1)S(=O)(=O)c1c(F)c(F)c(F)c(F)c1F`: the Potency was 12.6 µM (active).

For `O=C1NC(=O)/C(=C/c2ccc3c(c2)OC(F)(F)O3)S1`, the Potency entry was “inactive”.

Turning to `Oc1cc2ccccc2c2ccccc12`, the Potency was 22.4 µM (active).

For the compound `O=C(O)c1ccc(S(=O)(=O)N(Cc2ccc(OC(F)(F)F)cc2)c2ncc(C(F)(F)F)cc2Cl)cc1`, the Potency result is “inactive”.

As for `O=C(O)C1(Cc2cccc(Nc3nccs3)n2)CCC(Oc2cccc(Cl)c2F)CC1` (stereo not given), the Potency result is “inactive”.

Regarding `CC(C)(C)Sc1c(CC(C)(C)C(=O)O)n(Cc2ccc(Cl)cc2)c2ccc(OCc3ccc4ccccc4n3)cc12`, the Potency was 25.1 µM (active).

Turning to `Cc1cc(C(C#N)c2ccc(Cl)cc2)c(Cl)cc1NC(=O)c1cc(I)cc(I)c1O` (stereo not given), the Potency is 22.4 µM (active).

Regarding `CC(=O)O[C@@H]1C[C@]2(C)[C@@]3(CCC4[C@@]5(C)CC[C@H](O[C@@H]6O[C@H](C(=O)O)[C@@H](O)[C@H](O[C@@H]7O[C@H](CO)[C@H](O)[C@H](O)[C@H]7O[C@@H]7O[C@@H](C)[C@H](O)[C@@H](O)[C@H]7O[C@@H]7OC[C@](O)(CO)[C@H]7O)[C@H]6O[C@@H]6O[C@H](CO)[C@H](O)[C@H](O)[C@H]6O)C(C)(C)C5CC[C@]42C)O[C@@H](O)[C@]12C3CC(C)(C)[C@@H](OC(=O)/C=C/c1ccc(O)c(O)c1)[C@@H]2OC(=O)/C=C/c1ccccc1` (stereo not given in full), the activity change, negative = inhibition is -6.06% [at 6.77 µM].

Turning to `CCOc1c2c(c(OCC)c3ccccc13)C(=O)N(c1ccc(CC(=O)NS(=O)(=O)c3ccccc3)cc1)C2`, the Potency entry is “inactive”.

`CC(C)C[C@H](C(=O)O)c1cc(-c2ccc(C(F)(F)F)cc2)cc(-c2ccc(C(F)(F)F)cc2)c1`: the Potency was 12.6 µM (active).

As for `CC(=O)N1c2ccc(-c3ccc(C(=O)O)cc3)cc2C(Nc2ccc(Cl)cc2)CC1C` (stereo not given), the Potency result was “inactive”.

On to `Cc1ccc([C@@H]2CC=C(C(=O)O)[C@H](c3ccc(C(C)(C)C)cc3)N2S(=O)(=O)c2ccc(C)cc2)cc1`, for which the Potency entry is “inactive”.

As to `CCOc1ccc(-c2cc(NC(=O)c3c(F)cccc3F)c(C(=O)O)s2)cc1`, the Potency entry is “inactive”.

Regarding `CC(=O)Nc1ccc([C@H](C)C(=O)Nc2ncc(C(C)C)s2)cc1`, the Potency result was “inactive”.

Consider `CC(C)=CCc1c2c(c3occ(-c4ccc(O)c(O)c4)c(=O)c3c1O)C=CC(C)(C)O2`, for which the Potency was 4.47 µM (active).
